# Reference: the supplement of paper PMC9950053
# Where a name gives a salt, the structure may show the parent alone.
# System: Danio rerio larvae (5 dpf)
# Assay: startle (activity period 16 minus period 15, 20-s interval sound) minus DMSO control (percentage points); higher = stronger startle response than DMSO larvae
# Details: 10 µM; exposure time: 3 h pre-incubation + 3 h imaging
# Method: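 Wild-type 5 dpf zebrafish larvae (n=48 per drug, 96-well plates, 28.5 °C) were exposed to Tocris FDA-approved library compounds at 10 µM (0.1% DMSO) for 3 h before and 3 h during imaging. Images were taken every 6 s during visual and acoustic stimuli, and larvae were tracked with Z-LaP Tracker. Each measure is the treated-group mean minus the DMSO control mean (n=844), in percentage points. This mapping covers compounds with 5-character plate codes.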
row,Compound,startle
1,O=c1n(CCCN2CCN(c3cccc(Cl)c3)CC2)nc2ccccn12 [Trazodone hydrochloride],3.18
2,CCCC1O[C@@H]2C[C@H]3[C@@H]4CCC5=CC(=O)C=C[C@]5(C)[C@H]4[C@@H](O)C[C@]3(C)[C@]2(C(=O)CO)O1 (some centres not stated) [Budesonide],-5.13
3,CNS(=O)(=O)Cc1ccc2[nH]cc(CCN(C)C)c2c1 [Sumatriptan succinate],2.1
4,C[C@H]1O[C@H](O[C@H]2[C@H](O)[C@@H](O)[C@@H](O[C@H]3[C@H](O)[C@@H](O)C(O)O[C@@H]3CO)O[C@@H]2CO)[C@H](O)[C@@H](O)[C@@H]1N[C@H]1C=C(CO)[C@@H](O)[C@H](O)[C@H]1O (some centres not stated) [Acarbose],-7.07
5,COc1ccccc1Oc1c(NS(=O)(=O)c2ccc(C(C)(C)C)cc2)nc(-c2ncccn2)nc1OCCO [Bosentan],7.41
6,O=C(O)C[C@H](O)C[C@H](O)/C=C/c1c(C2CC2)nc2ccccc2c1-c1ccc(F)cc1 [Pitavastatin calcium],2.76
7,CNCc1ccc(-c2[nH]c3cc(F)cc4c3c2CCNC4=O)cc1 [Rucaparib camsylate],-4.48
8,C#CCN[C@@H]1CCc2ccccc21 [Rasagiline mesylate],3.19
9,NS(=O)(=O)c1cc2c(cc1Cl)NC(C1CC3C=CC1C3)NS2(=O)=O (configuration not stated) [Cyclothiazide],1.22
10,CCCCCCCN(CC)CCCC(O)c1ccc(NS(C)(=O)=O)cc1 (configuration not stated) [Ibutilide hemifumarate],-4.59
11,COCCc1ccc(OCC(O)CNC(C)C)cc1 (configuration not stated) [Metoprolol tartrate],4.47
12,COc1cc2nccc(Oc3ccc(NC(=O)C4(C(=O)Nc5ccc(F)cc5)CC4)cc3)c2cc1OC,-3.85
13,CC(=O)Oc1cc2c(s1)CCN(C(C(=O)C1CC1)c1ccccc1F)C2 (configuration not stated) [Prasugrel],-11.4
14,OC(c1cc(C(F)(F)F)nc2c(C(F)(F)F)cccc12)C1CCCCN1 (configuration not stated) [Mefloquine hydrochloride],-13.1
15,O=C1CCc2ccc(OCCCCN3CCN(c4cccc(Cl)c4Cl)CC3)cc2N1 [Aripiprazole],-3.31
16,CC(C)COCC(CN(Cc1ccccc1)c1ccccc1)N1CCCC1 (configuration not stated) [Bepridil hydrochloride],-3.27
17,COc1cc(N)c(Cl)cc1C(=O)NC1CCN(CCCOc2ccc(F)cc2)CC1OC (configuration not stated) [Cisapride],-1.14
18,CC[C@H]1OC(=O)[C@H](C)[C@@H](O[C@H]2C[C@@](C)(OC)[C@@H](O)[C@H](C)O2)[C@H](C)[C@@H](O[C@@H]2O[C@H](C)C[C@H](N(C)C)[C@H]2O)[C@](C)(O)C[C@@H](C)CN(C)[C@H](C)[C@@H](O)[C@]1(C)O [Azithromycin],2.55
19,CNC(=O)c1cc(Oc2ccc(NC(=O)Nc3ccc(Cl)c(C(F)(F)F)c3)cc2)ccn1 [Sorafenib],-3.34

row,Compound,startle
1,N#Cc1ccc2[nH]cc(CCCCN3CCN(c4ccc5oc(C(N)=O)cc5c4)CC3)c2c1 [Vilazodone hydrochloride],-7.54
2,CN(C)C(=N)NC(=N)N [Metformin hydrochloride],-2.04
3,CN[C@H]1CC[C@@H](c2ccc(Cl)c(Cl)c2)c2ccccc21 [Sertraline hydrochloride],2.62
4,C[C@@H]1C[C@H]2[C@@H]3CCC4=CC(=O)C=C[C@]4(C)[C@@]3(F)[C@@H](O)C[C@]2(C)[C@@]1(O)C(=O)CO [Dexamethasone],-0.0968
5,CC(=O)Nc1ccc(O)cc1 [Acetaminophen],0.242
6,COc1ccccc1OCC(O)CN1CCN(CC(=O)Nc2c(C)cccc2C)CC1 (configuration not stated) [Ranolazine dihydrochloride],2.16
7,OCCN1C[C@H](O)[C@@H](O)[C@H](O)[C@H]1CO [Miglitol],-0.148
8,OCc1cc(C(O)CNCCCCCCOCCCCc2ccccc2)ccc1O (configuration not stated) [Salmeterol xinafoate],-4.63
9,CCc1nc(N)nc(N)c1-c1ccc(Cl)cc1 [Pyrimethamine],1.66
10,CN(C)CCc1c[nH]c2ccc(C[C@H]3COC(=O)N3)cc12 [Zolmitriptan],2.75
11,CC(C)(C(=O)O)c1ccc(C(O)CCCN2CCC(C(O)(c3ccccc3)c3ccccc3)CC2)cc1 (configuration not stated) [Fexofenadine hydrochloride],3.14
12,Cc1cc2c(s1)Nc1ccccc1N=C2N1CCN(C)CC1 [Olanzapine],2.27
13,N#C[C@@H]1C[C@@H]2C[C@@H]2N1C(=O)[C@@H](N)C12CC3CC(CC(O)(C3)C1)C2 [Saxagliptin hydrochloride],4.83
14,CCCc1nn(C)c2c(=O)[nH]c(-c3cc(S(=O)(=O)N4CCN(C)CC4)ccc3OCC)nc12 [Sildenafil citrate],-1.15
15,NC(=O)OCC(COC(N)=O)c1ccccc1 [Felbamate],1.44
16,Clc1ccc2nsnc2c1NC1=NCCN1 [Tizanidine hydrochloride],-2.98
17,CC(C)OC(=O)C(C)(C)Oc1ccc(C(=O)c2ccc(Cl)cc2)cc1 [Fenofibrate],-5.75
18,COc1cc([C@@H]2c3cc4c(cc3[C@@H](O[C@@H]3O[C@@H]5CO[C@@H](C)O[C@H]5[C@H](O)[C@H]3O)[C@H]3COC(=O)[C@H]23)OCO4)cc(OC)c1O [Etoposide],-0.943
